The campaign covered roughly 69,000 compounds. About 8,600 (12%) showed an effect of 50% or more. The sample as a whole holds a higher share of strong results than the screen did.

This test has as its system Plasmodium berghei. Nature of the test: Screen against P. berghei liver stage (PbLuc), transformed with Luciferase, at 10uM. Format: functional, HepG2. The following applies: tested at 10 uM.
Regarding `CNC(=O)[C@@H]1C[C@@H](N)CN1C(=O)CCSCc1ccccc1`, the INHIBITION came to -15.1%.
The value for `COc1ccc(C(=O)N2CCOCC(CO)C2)cc1N1CCOCC1` (stereo not drawn) was 49.9%; that for `CN(C)c1cc(CNC(=O)c2ccc(F)cc2)ccn1` was -7.35%.
`CC(C)n1nc2c(cc1=O)CN(Cc1nc3ccccc3o1)CC2`: the INHIBITION is on record as 26.5%.
For `O=C(NCCCC(=O)N1Cc2ccccc2C1)NCc1nccs1`, the INHIBITION is 39.7%.
On to `COCCn1ccc(NCc2cc3cc(F)ccc3o2)n1`, for which the INHIBITION was determined as 5.58%.
In the case of `Cc1cc(-n2c(C)cn(CN(C)CC3CC3)c2=O)no1`, the INHIBITION was found to be -8.9%.
For `O=C(CSC1=NS(=O)(=O)c2cc(F)ccc2N1)c1ccccc1`, the INHIBITION is 10.2%.
Regarding `COC(=O)CSCc1nc(-c2ccc(Cl)cc2)no1`, the INHIBITION was determined as 48.8%.
Regarding `CN(C)c1ccc(NC(=O)NCc2ccc(Cl)s2)cn1`, the INHIBITION was -21%.
In the case of `Cc1nn(C)cc1C1CC(=O)Nc2c1cnn2C(C)C` (stereo not drawn), the INHIBITION is 48.4%.
The value for `Cc1cnn(CC(=O)N2CCC(Nc3ccc(C)nn3)CC2)c1` was 39.95%; that for `Cc1nc[nH]c1CN1C[C@@H]2OCCN(c3ncccn3)[C@@H]2C1` was 42.7%; that for `Cc1nc2c(c(=O)[nH]1)CN(Cc1ccc3c(c1)CCCN3C)CC2` was 30.5%.
Then `Cc1ccc(CNC(=O)CN2CCOC(Cn3cccn3)C2)s1` (stereo not drawn), with -45.4%; and `c1cc(CN2CCC3(CC2)COC(COCC2CC2)C3)co1` (stereo not drawn), with -17.1%.
For `Cc1cccc(NS(=O)(=O)c2cc3c(c(C(=O)O)c2)OCCO3)c1`, the INHIBITION amounted to 7.27%.
Turning to `CC(NCC1(N(C)C)CCOCC1)c1ccc(SC(F)F)cc1` (stereo not drawn), the INHIBITION was 40.5%.
Regarding `c1cc(CNCc2ccc(Cn3cncn3)cc2)c2c(c1)OCCO2`, the INHIBITION is 16%.
`Cn1nccc1CNS(=O)(=O)c1cc(F)ccc1Br`: the INHIBITION was 6.02%.
As to `Cn1cc(-c2nnn3c2COC(CNC(=O)c2cccs2)C3)cn1` (stereo not drawn), the INHIBITION was found to be 8.64%.
With `Cc1ccc(CN2CC(C(=O)Nc3ccccc3)C3(CCOCC3)C2)s1` (stereo not drawn), the INHIBITION came to 45.8%.
The value for `Cc1ccc(Cn2nc(C)c3c(C(=O)O)c(Cl)c(C4CC4)nc32)cc1` was 31.7%; that for `CC(C)NC(=O)N1CCC2(COCc3cnc(-c4cccnc4)nc32)C1` (stereo not drawn) was 38.1%; that for `CCOCC1c2c(ncn2C(C)C)CCN1C(C)C` (stereo not drawn) was 10.5%.
The value for `O=C(Nc1ccc(N2CCCC2)nc1)N1CCc2sccc2C1` was -11.5%.
On to `Cc1nccc(C(=O)N2CCCC(c3cc(C(F)(F)F)[nH]n3)C2)n1` (stereo not drawn), for which the INHIBITION stood at 40%.
For `CC(C)(C)CN1CCOC[C@H]1c1nc(-c2cccc(F)c2)c[nH]1`, the INHIBITION is listed as 64.8%.
As to `COCCCS(=O)(=O)N1CCN(Cc2cccn2C)CC1`, the INHIBITION turned out to be 51.1%.
For the compound `CCCN1CCN(Cc2cc(Cl)cc(Cl)c2)[C@H]2CS(=O)(=O)C[C@H]21`, the INHIBITION worked out at 50.5%.
For `O=C(NCC1CCC1)c1cccc(CN2CCS(=O)(=O)CC2)c1`, the INHIBITION was 33.4%.
Then `NC(=O)COc1ccc(CNCc2cc(F)cc(F)c2)cc1`, with -28%.
Then `O=C(NCCCO)C1(N2CCCCC2)Cc2ccccc2C1`, with 0.818%.
The value for `Cc1ncsc1CN1CC[C@H](O)[C@@H](n2cnc3c(N)ncnc32)CC1` was 50.1%; that for `CCN1CCCc2cc(CN3CCc4nc(C)[nH]c(=O)c4C3)ccc21` was 15.1%.
Regarding `CCn1nc(NC(=O)Cn2ccc(C(C)=O)n2)c2ccccc21`, the INHIBITION amounted to 7.38%.
The value for `CC[C@H]1CN(C(=O)CCn2c(C)cccc2=O)CC[C@@]1(C)O` was -22.7%; that for `CCS(=O)(=O)CCNC1CCN(c2nc3ccc(Cl)cc3s2)CC1` was 85.2%.
For `Cc1nc(CN2C(=O)COC3(CCN(Cc4nccs4)CC3)C2C)cs1` (stereo not drawn), the INHIBITION was determined as 15.1%.
Then `CN(Cc1cccnc1)C[C@@H]1OC[C@H]2CN(Cc3ccoc3)CC[C@H]21`, with 2.79%; and `Cc1nccc(C(=O)N2CCCC2c2noc(C(C)C)n2)n1` (stereo not drawn), with 22.6%; and `CC(=O)NC1CCCN(Cc2csc(-c3ncccn3)n2)C1` (stereo not drawn), with 35.4%.
Then `Cc1nc(CN(C)C(=O)c2ccc(Cn3cnnn3)cc2)cs1`, with 16.5%; and `CNc1ccc(C)cc1C(=O)N1CCCC2(CCNC2)C1` (stereo not drawn), with 33.7%; and `O[C@@H]1C[C@H]2CN(CC3CCCCC3)[C@H](Cc3ccccc3)CN2C1`, with 16.2%.
As to `CN1CCN(C2CCN(c3cnc4ccccc4n3)CC2)C1=O`, the INHIBITION was determined as 76.5%.
Take `O=C(CCO)N1C[C@@H]2CC[C@H]1CN(C1Cc3ccccc3C1)C2`: the INHIBITION amounted to -43.5%.
As for `CN(Cc1ccc(CCC(C)(C)O)cc1)Cc1cccnc1`, the INHIBITION is 57.1%.
With `COc1ccc2c(c1)OCC(Cc1ccc(CN)cn1)C2` (stereo not drawn), the INHIBITION is given as -45.5%.
As for `CN(C)Cc1cc(=O)n2c(n1)CN(C(=O)c1ccc[nH]1)CCC2`, the INHIBITION is given as 32.1%.
`Cc1ccc2c(c1)c(CNC(=O)C1CC(=O)N(CCN(C)C)C1)nn2C` (stereo not drawn): the INHIBITION was determined as 82.4%.
As for `CC(C)Cc1cc(C(=O)N2CCC(N3CCCC3)CC2)cc(O)n1`, the INHIBITION is on record as 24.4%.
As to `CCN(C)c1ccc(CNS(=O)(=O)C2CCOCC2)cc1F`, the INHIBITION turned out to be 50.1%.
With `O=C(Nc1cccc(OCc2cccc(F)c2)c1)C1COCCO1` (stereo not drawn), the INHIBITION amounted to -47.4%.
Take `Cn1nc(C(C)(C)C)cc1NC(=O)Cn1ccccc1=O`: the INHIBITION is recorded as 54.3%.
As for `CC(=O)C(C)CC(=O)N(Cc1cccc(C)c1)C(C)C` (stereo not drawn), the INHIBITION was found to be 68.4%.
Then `CCNC(=O)CN1CCC(OCC2CCCO2)CC1` (stereo not drawn), with 68.8%.
Then `CC(=O)N1CCn2c(C(=O)N(C)C)cnc2C1`, with 47.8%; and `Cc1cc(C(=O)N[C@H]2Cc3ccccc3[C@@H]2N)c(=O)[nH]c1C`, with 21.5%; and `Cc1cccc(-c2cc(C(=O)O)sn2)c1`, with -12.1%.
For `CC1(c2ncc(CN3CCOCC3)cn2)CCCCO1` (stereo not drawn), the INHIBITION is reported as 18.04%.
Take `CCOCCCNC(=O)c1nn(CC)cc1Br`: the INHIBITION is given as 1.86%.
`CCc1nc2n(n1)CC(NCc1nc(C)ccc1O)CC2` (stereo not drawn): the INHIBITION turned out to be -15%.
With `CC(C)c1cc(NC(=O)CN2CCn3c(nnc3C3CC3)C2)on1`, the INHIBITION is on record as 7.5%.
`Cc1cccc(N2CCN(CCNC(=O)C(C)n3cncn3)CC2)c1` (stereo not drawn): the INHIBITION was 55.5%.
Turning to `O=C(O)c1cnc(N2CC[C@H](N3CCOCC3)[C@H](CCCO)C2)c(Cl)c1`, the INHIBITION was determined as 14%.
Take `Cc1ccc(C(=O)N2CC[C@@H]3[C@H]2CCC(=O)N3c2ccccc2)o1`: the INHIBITION is listed as 31.8%.
In the case of `CC(CCc1ccccc1)N1CCC(C(=O)NCc2ccccc2)CC1` (stereo not drawn), the INHIBITION is reported as 46.7%.
The value for `OCc1cn(CC2CCN(C3CCSC3)CC2)nn1` (stereo not drawn) was -14.1%; that for `CC(C)Oc1cccc(CN(C)C(=O)Cc2ccon2)c1` was -24.6%; that for `COCCNC(=O)[C@H]1CC[C@@H]2[C@@H](CCN2c2ncc(F)cn2)O1` was 0.734%.
Then `COc1ccc(-n2nnnc2C2(NCc3ccco3)CCCCC2)cc1`, with 24.2%; and `Cc1cccc(C(=O)N2CCC[C@]3(C[C@@H](OCC4CC4)CO3)C2)n1`, with 52%; and `CCC(CNC(=O)CCn1cncn1)N1CCc2ccccc2C1` (stereo not drawn), with -19.5%.
For the compound `CCc1ccccc1OCCN(C)C(=O)CN1CCCC1`, the INHIBITION was 59.1%.
In the case of `COc1ccc(C(=O)N2CCC(Nc3ccc(C)nn3)CC2)cc1`, the INHIBITION is 42%.
As for `Cc1oc(C(C)C)cc1C(=O)N1C[C@@H]2CC[C@H]1CN(S(=O)(=O)N(C)C)C2`, the INHIBITION is on record as -19.5%.
Take `COc1ccnc(N2CCN(C(=O)Cc3ccn(C(C)C)n3)CC2)n1`: the INHIBITION amounted to -47.6%.
With `CN(C(=O)Cc1ccccc1Cl)C1CCN(c2ccccn2)CC1`, the INHIBITION came out at 60.5%.
With `c1cncc(N2CCCC3(CCN(CC4CCCO4)CC3)C2)c1` (stereo not drawn), the INHIBITION is listed as 3.58%.
As to `CCOc1cc([C@@H]2N[C@H](c3nccs3)Cc3ccsc32)ccc1OC`, the INHIBITION was 25.05%.
With `CC(=O)c1cccc(OCC(=O)NS(=O)(=O)c2cccs2)c1`, the INHIBITION was 2.97%.
Regarding `COCC(=O)N1CCN(Cc2cc(F)cc(Br)c2)CC1`, the INHIBITION is recorded as -10.9%.
The value for `CNc1cc(C)nc(-c2cc(NC)nc3[nH]ccc23)n1` was -8.51%; that for `CS(=O)(=O)N1CCCCC12CCN(c1nncs1)CC2` was 55.5%.
Consider `c1ccc(NCc2cnc3n2CCN(CC2CCOC2)CC3)nc1` (stereo not drawn), for which the INHIBITION is recorded as 27.6%.
The value for `Cc1cncc(C2CCCN(C(=O)c3scnc3C)C2)n1` (stereo not drawn) was 51.7%.
Take `Cc1csc(CCNC(=O)N2CCC(NC(=O)OC(C)(C)C)CC2)n1`: the INHIBITION is on record as 13.3%.
As for `CCc1nc(CN(C)C2CCN(CC(F)(F)F)C2)no1` (stereo not drawn), the INHIBITION was determined as 4.71%.
For `Cc1noc(CN2CCCC(Cn3nc(C)nc3C)C2)n1` (stereo not drawn), the INHIBITION is 27.8%.
Regarding `COc1ccc(CNCc2c(C(C)C)nn(C)c2OC)cn1`, the INHIBITION was found to be 27.8%.
As to `CS(=O)(=O)NCc1cnc2n1CCN(Cc1ccccn1)CC2`, the INHIBITION is reported as 41.2%.
Take `O=C(NCCc1ccncc1)[C@@H]1CC[C@@H]2[C@@H](CCN2Cc2ccco2)O1`: the INHIBITION is listed as 31.7%.
The value for `CC(C)c1nc(CN(C)C2CCN(CCn3cc(C#N)cn3)C2)no1` (stereo not drawn) was 29.2%; that for `CCOCC1CN(C(=O)c2ccoc2)Cc2cnn(C)c21` (stereo not drawn) was 15.6%.
Then `CCN1C(=O)CCC12CCN(C(=O)c1ccco1)CC2`, with 27.2%.
With `Cc1cc(N2C[C@H](NC(=O)C3(C#N)CCOCC3)[C@@H](C(C)C)C2)ccn1`, the INHIBITION is given as 30.7%.
With `CN1Cc2ccccc2CC2(CCN(CCO)CC2)C1=O`, the INHIBITION is given as -9.23%.
In the case of `N#Cc1ccnc(N2CCN(Cc3cccc(F)c3)CC2)c1`, the INHIBITION worked out at -23.7%.
On to `CC(C)C(NCc1ccc(Cn2cncn2)cc1)c1ccccc1` (stereo not drawn), for which the INHIBITION is listed as -1.33%.
As for `CCCS(=O)(=O)NCc1cccnc1Oc1ccc(C)c(F)c1F`, the INHIBITION was found to be 50.3%.
`Cc1noc(C)c1CN(C)C(=O)c1nc(N2CCCC2)ncc1Cl`: the INHIBITION was 61.9%.
As to `Cc1c(Cn2ccnc2-c2cc(CN(C)C)cs2)cnn1C`, the INHIBITION is 23.5%.
